Measurements from PubChem BioAssay (NCI).
The panel holds about 79,000 compounds, 15% with a hit somewhere; the sample as a whole holds those more often. Calls of active or inactive are those of the source. Cut-off read from the data, not from the text of the source: active = growth inhibition above about 70%; inactive = the rest.

Experiments:
[1] = NCI Yeast Anticancer Drug Screen. Data for the rad50 strain (AID 155);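 note: 0% = growth of vehicle-only cultures of the same strain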; settings: S. cerevisiae rad50 strain growth inhibition, hits give high values
In short: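 Growth of the mutant yeast was measured after compound exposure and referenced to vehicle-treated cultures.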

[2] = NCI Yeast Anticancer Drug Screen. Data for the mec2-1 strain (AID 157); settings: S. cerevisiae mec2-1 strain, hits give high values
In short: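 Using mec2-1 yeast: add compound, measure growth, express inhibition versus vehicle-treated cultures.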

[3] = NCI Yeast Anticancer Drug Screen. Data for the sgs1 mgt1 strain (AID 161);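 note: 0% = growth of cultures given vehicle only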; settings: S. cerevisiae sgs1 mgt1 strain, hits give high values
In short: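 This yeast growth screen uses a strain with defined DNA-repair lesions; compound-treated growth is compared with vehicle-treated growth.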

[4] = NCI Yeast Anticancer Drug Screen. Data for the cln2 rad14 strain (AID 165);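 note: 0% = growth equal to vehicle treated cultures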; settings: S. cerevisiae cln2 rad14 strain, hits give high values
In short: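 Yeast strain cln2 rad14, bearing defects in cell cycle control and DNA repair, serves as the test system; values reflect growth inhibition compared with vehicle.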

[5] = NCI Yeast Anticancer Drug Screen. Data for the bub3 strain (AID 167); settings: S. cerevisiae bub3 mutant strain, hits give high values
In short: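 Whole-cell yeast assay. The mutant strain was incubated with compounds, and growth inhibition was determined by comparison with vehicle-treated cells.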

[6] = NCI Yeast Anticancer Drug Screen. Data for the wt2 strain (AID 169);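 note: 0% = growth of vehicle-treated yeast cultures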; settings: S. cerevisiae wt2 strain growth inhibition, hits give high values
In short: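 Treated yeast vs. vehicle-treated yeast: growth inhibition determined.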

[7] = NCI Yeast Anticancer Drug Screen. Data for the mlh1 rad18 strain (AID 175); settings: S. cerevisiae mlh1 rad18 strain growth inhibition, hits give high values
In short: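 Steps: expose repair-defective yeast to compound; measure growth; express inhibition against vehicle-treated controls.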

[8] = at 5.0 µM (retest, dose inferred, filed as 0.5)
[9] = at 50.0 µM (retest, dose inferred, filed as 5.0)

Measured: growth inhibition

CCCCCCCCCCCCN
inactive: [2]; [8] 65% | [2]; at 50.0 µM 45% | [3]; [8] -4% | [4]; at 50.0 µM 26.6% | [5]; [8] 56% | [6]; at 1.2 µM -14% | [6]; at 3.7 µM -21% | [6]; at 11.0 µM -9% | [6]; at 33.0 µM -5%
active: [1]; [8] 71% | [1]; [9] 99% | [1]; at 50.0 µM 77.5% | [2]; [9] 99% | [3]; [9] 98% | [3]; at 50.0 µM 81.8% | [4]; [8] 73% | [4]; [9] 100% | [5]; [9] 98% | [5]; at 50.0 µM 79.7% | [6]; at 100.0 µM 97% | [7]; [8] 70% | [7]; [9] 100% | [7]; at 50.0 µM 72.2%

CC1(O)Cc2c(O)c3c(c(O)c2CC1O)C(=O)C=CC3=O (stereo not given)
inactive: [1]; [8] 9% | [1]; [9] 51% | [2]; [8] 6% | [2]; [9] 46% | [2]; at 50.0 µM 69.2% | [3]; [8] 4% | [3]; [9] 43% | [3]; at 50.0 µM 26.5% | [4]; [8] 7% | [4]; [9] 37% | [4]; at 50.0 µM 14.9% | [5]; [8] 1% | [5]; [9] 56% | [5]; at 50.0 µM 24.2% | [7]; [8] 9%
active: [1]; at 50.0 µM 72.2% | [7]; [9] 70%

O=Cc1cc([N+](=O)[O-])ccc1O.[Eu]
inactive: [1]; [8] 28% | [1]; [9] 51% | [2]; [8] 46% | [2]; [9] 69% | [3]; [8] -4% | [4]; [8] 18% | [5]; [8] 49% | [6]; at 1.2 µM 6% | [6]; at 3.7 µM 7% | [6]; at 11.0 µM 20% | [6]; at 33.0 µM 36% | [7]; [8] 29% | [7]; [9] 64%
active: [1]; at 50.0 µM 81.3% | [2]; at 50.0 µM 86.1% | [3]; [9] 95% | [3]; at 50.0 µM 91.2% | [4]; [9] 97% | [4]; at 50.0 µM 83.2% | [5]; [9] 96% | [5]; at 50.0 µM 85.8% | [6]; at 100.0 µM 98% | [7]; at 50.0 µM 86.2%

Fc1ccccc1-c1ncc(-c2ccccc2)o1
inactive: [1]; [8] 65% | [1]; at 50.0 µM 23.4% | [2]; [8] 60% | [2]; at 50.0 µM 22.2% | [3]; [8] -14% | [3]; [9] 60% | [3]; at 50.0 µM 51.8% | [4]; [8] 39% | [4]; at 50.0 µM 13.7% | [5]; [8] 24% | [5]; at 50.0 µM 16.7% | [6]; at 1.2 µM -1% | [6]; at 3.7 µM -3% | [6]; at 11.0 µM -10% | [6]; at 33.0 µM -2% | [6]; at 100.0 µM 28% | [7]; [8] 36% | [7]; at 50.0 µM 4.3%
active: [1]; [9] 96% | [2]; [9] 94% | [4]; [9] 70% | [5]; [9] 82% | [7]; [9] 91%

CCSC1=C(C)C(=O)c2ccccc2C1=O
inactive: [1]; [8] 35% | [2]; [8] 32% | [2]; at 50.0 µM 50.1% | [3]; [8] 7% | [3]; [9] 26% | [4]; [8] 44% | [4]; [9] 34% | [4]; at 50.0 µM 41.9% | [5]; [8] -6% | [5]; [9] 36% | [6]; at 1.2 µM 18% | [6]; at 3.7 µM 11% | [6]; at 11.0 µM 6% | [6]; at 33.0 µM 20% | [7]; [8] 11% | [7]; [9] 62% | [7]; at 50.0 µM 55%
active: [1]; [9] 99% | [1]; at 50.0 µM 70.1% | [2]; [9] 99% | [3]; at 50.0 µM 74.2% | [5]; at 50.0 µM 77.2% | [6]; at 100.0 µM 98%

Cc1cc(NCCCCCCCNc2cc(C)nc3cc([N+](=O)[O-])ccc23)c2ccc([N+](=O)[O-])cc2n1
inactive: [1]; [8] 1% | [1]; at 50.0 µM 68.5% | [2]; [8] 15% | [3]; [8] 5% | [4]; [8] 14% | [4]; at 50.0 µM 57.8% | [5]; [8] 1% | [7]; [8] 5%
active: [1]; [9] 87% | [2]; [9] 83% | [2]; at 50.0 µM 77% | [3]; [9] 90% | [3]; at 50.0 µM 72.2% | [4]; [9] 70% | [5]; [9] 83% | [5]; at 50.0 µM 73.1% | [7]; [9] 88%

CCN(CCO)CCNc1ccc(C)c2sc3ccccc3c(=O)c12
inactive: [1]; [8] 36% | [2]; [8] 13% | [3]; [8] 9% | [4]; [8] 21% | [5]; [8] 6% | [7]; [8] 23%
active: [1]; [9] 98% | [1]; at 50.0 µM 88.2% | [2]; [9] 92% | [2]; at 50.0 µM 90.7% | [3]; [9] 98% | [3]; at 50.0 µM 91.8% | [4]; [9] 94% | [4]; at 50.0 µM 90.8% | [5]; [9] 98% | [5]; at 50.0 µM 90.5% | [7]; [9] 98%

CCCCCCCCCCS(=O)CC(CO)NC(=O)/C=C/c1c(C)[nH]c(=O)[nH]c1=O (stereo not given)
inactive: [1]; [8] 35% | [2]; [8] 20% | [3]; [8] 68% | [4]; [8] 34% | [5]; [8] 50% | [7]; [8] 53%
active: [1]; [9] 93% | [1]; at 50.0 µM 86.2% | [2]; [9] 94% | [2]; at 50.0 µM 89.8% | [3]; [9] 98% | [3]; at 50.0 µM 88.7% | [4]; [9] 89% | [4]; at 50.0 µM 84.2% | [5]; [9] 96% | [5]; at 50.0 µM 88.3% | [7]; [9] 92%
